# In article PMC5540273 (PLoS ONE, 2017):
# Where “and” joins values, the source holds several entries; their conditions need not be identical. Equal entries are not always repeated. Where two headings read alike, the source gives them in different places.
# Columns and labels:
# AAK1 = conditions: concentration: 1 μM, replicates: in singlicate; n = 1
# ABL1-nonphosphorylated = conditions: concentration: 1 μM, replicates: in singlicate, n = 1
# ABL1-phosphorylated = conditions: concentration: 1 μM, replicates: in singlicate, n = 1
# ABL2 = conditions: concentration: 1 μM, replicates: in singlicate, n = 1
# ACVR1B = conditions: concentration: 1 μM, replicates: in singlicate; n = 1
# ACVR1 = conditions: concentration: 1 μM, replicates: in singlicate; n = 1
# ACVR2A = conditions: concentration: 1 μM, replicates: in singlicate; n = 1
# ACVR2B = conditions: concentration: 1 μM, replicates: in singlicate; n = 1
# ACVRL1 = conditions: concentration: 1 μM, replicates: in singlicate; n = 1
# ADCK3 = tested on: T1, ADCK3; conditions: concentration: 1 μM, replicates: in singlicate, n = 1
# T1 construct: gene CABC1
# ADCK4 = conditions: concentration: 1 μM, replicates: in singlicate, n = 1
# AKT1 = conditions: concentration: 1 μM, replicates: in singlicate; n = 1
# AKT2 = conditions: concentration: 1 μM, replicates: in singlicate, n = 1
# p38-alpha = tested on: T2, p38-alpha
# T2 construct: gene MAPK14
# p38-beta = tested on: T3, p38-beta
# T3 construct: gene MAPK11
# YSK4 = tested on: T4, YSK4
# T4 construct: gene MAP3K19
# 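Throughout, for %Inh: KINOMEscan kinase panel screen.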
# 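Throughout, for Kd: kd values determined as follow-up on hits from a single-replicate KINOMEscan panel screen.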
compound,measurement,setting,value
Cc1ccc(O)cc1Nc1cc(C(F)(F)F)nc2ccc(-c3ccncc3)cc12 [GW630823],%Inh,AAK1,0%
same,%Inh,ABL1-nonphosphorylated,21%
same,%Inh,ABL1-phosphorylated,7%
same,%Inh,ABL2,14%
same,%Inh,ACVR1B,0%
same,%Inh,ACVR1,11%
same,%Inh,ACVR2A,0%
same,%Inh,ACVR2B,0%
same,%Inh,ACVRL1,0%
same,%Inh,ADCK3,10%
same,%Inh,ADCK4,0%
same,%Inh,AKT1,5%
same,%Inh,AKT2,1%
COC(=O)c1cccc(NC(=O)NCCNc2ccnc(Nc3ccc(F)cc3)n2)c1 [GSK1379883],%Inh,AAK1,3%
same,%Inh,ABL1-nonphosphorylated,0%
same,%Inh,ABL1-phosphorylated,0%
same,%Inh,ABL2,1%
same,%Inh,ACVR1B,0%
same,%Inh,ACVR1,6%
same,%Inh,ACVR2A,0%
same,%Inh,ACVR2B,0%
same,%Inh,ACVRL1,0%
same,%Inh,ADCK3,15%
same,%Inh,ADCK4,48%
same,%Inh,AKT1,0%
same,%Inh,AKT2,0%
Nc1n[nH]c2nnc(-c3ccccc3)cc12 [SB-517389],%Inh,AAK1,16%
same,%Inh,ABL1-nonphosphorylated,11%
same,%Inh,ABL1-phosphorylated,5%
same,%Inh,ABL2,13%
same,%Inh,ACVR1B,0%
same,%Inh,ACVR1,16%
same,%Inh,ACVR2A,0%
same,%Inh,ACVR2B,4%
same,%Inh,ACVRL1,0%
same,%Inh,ADCK3,6%
same,%Inh,ADCK4,16%
same,%Inh,AKT1,0%
same,%Inh,AKT2,13%
COc1ccc(Nc2nccc(N3CCC(NC(=O)c4cccc(NC(C)=O)c4)C3)n2)cc1 (stereo not shown) [GSK1379732],Kd,WNK4,> 10000 nM
same,%Inh,AAK1,17%
same,%Inh,ABL1-nonphosphorylated,0%
same,%Inh,ABL1-phosphorylated,0%
same,%Inh,ABL2,0%
same,%Inh,ACVR1B,0%
same,%Inh,ACVR1,6%
same,%Inh,ACVR2A,0%
same,%Inh,ACVR2B,0%
same,%Inh,ACVRL1,2%
same,%Inh,ADCK3,8%
same,%Inh,ADCK4,36%
same,%Inh,AKT1,0%
same,%Inh,AKT2,14%
Clc1cccc(-c2nc(Nc3ccncc3)c3ccccc3n2)c1 [GW873004],%Inh,AAK1,0%
same,%Inh,ABL1-nonphosphorylated,51%
same,%Inh,ABL1-phosphorylated,14%
same,%Inh,ABL2,28%
same,%Inh,ACVR1B,72%
same,%Inh,ACVR1,0%
same,%Inh,ACVR2A,25%
same,%Inh,ACVR2B,15%
same,%Inh,ACVRL1,9%
same,%Inh,ADCK3,30%
same,%Inh,ADCK4,20%
same,%Inh,AKT1,11%
same,%Inh,AKT2,0%
COc1ccc(NC(=O)c2ccc(-c3cc(-c4nnc(C)o4)ccc3C)cc2)cc1 [GW595885],Kd,p38-alpha,180 nM
same,%Inh,AAK1,0%
same,%Inh,ABL1-nonphosphorylated,0%
same,%Inh,ABL1-phosphorylated,0%
same,%Inh,ABL2,16%
same,%Inh,ACVR1B,0%
same,%Inh,ACVR1,0%
same,%Inh,ACVR2A,0%
same,%Inh,ACVR2B,5%
same,%Inh,ACVRL1,0%
same,%Inh,ADCK3,0%
same,%Inh,ADCK4,28%
same,%Inh,AKT1,0%
same,%Inh,AKT2,0%
CCc1nc(-c2cccc(N(C)S(=O)(=O)c3ccccc3)c2)c(-c2ccnc(Nc3ccc(N4CCN(C(C)=O)CC4)nc3)n2)s1 [GSK1645895],Kd,ZAK,220 nM
same,%Inh,AAK1,26%
same,%Inh,ABL1-nonphosphorylated,28%
same,%Inh,ABL1-phosphorylated,7%
same,%Inh,ABL2,23%
same,%Inh,ACVR1B,0%
same,%Inh,ACVR1,0%
same,%Inh,ACVR2A,0%
same,%Inh,ACVR2B,0%
same,%Inh,ACVRL1,0%
same,%Inh,ADCK3,16%
same,%Inh,ADCK4,19%
same,%Inh,AKT1,0%
same,%Inh,AKT2,0%
CNc1nccc(-c2c(-c3ccc(F)cc3)ncn2C2CCN(C)CC2)n1 [SB-222903],Kd,p38-alpha,53 nM
same,%Inh,AAK1,0%
same,%Inh,ABL1-nonphosphorylated,34%
same,%Inh,ABL1-phosphorylated,6%
same,%Inh,ABL2,0%
same,%Inh,ACVR1B,0%
same,%Inh,ACVR1,0%
same,%Inh,ACVR2A,0%
same,%Inh,ACVR2B,0%
same,%Inh,ACVRL1,0%
same,%Inh,ADCK3,0%
same,%Inh,ADCK4,22%
same,%Inh,AKT1,0%
same,%Inh,AKT2,2%
COc1cc2c(Nc3cccc(NC(=O)c4ccccc4)c3)ncnc2cc1OCCCN1CCOCC1 [GSK223810],Kd,p38-alpha,440 nM
same,Kd,p38-beta,100 nM
same,%Inh,AAK1,45%
same,%Inh,ABL1-nonphosphorylated,41%
same,%Inh,ABL1-phosphorylated,0%
same,%Inh,ABL2,21%
same,%Inh,ACVR1B,7%
same,%Inh,ACVR1,5%
same,%Inh,ACVR2A,0%
same,%Inh,ACVR2B,0%
same,%Inh,ACVRL1,0%
same,%Inh,ADCK3,30%
same,%Inh,ADCK4,12%
same,%Inh,AKT1,0%
same,%Inh,AKT2,19%
C[C@H]1CC[C@@H](C(=O)Nc2ccccc2)CN1c1cc(-c2ccc3c(N)n[nH]c3c2)nc(N)n1 [GSK2283293],%Inh,AAK1,23%
same,%Inh,ABL1-nonphosphorylated,0%
same,%Inh,ABL1-phosphorylated,8%
same,%Inh,ABL2,15%
same,%Inh,ACVR1B,0%
same,%Inh,ACVR1,0%
same,%Inh,ACVR2A,0%
same,%Inh,ACVR2B,0%
same,%Inh,ACVRL1,0%
same,%Inh,ADCK3,11%
same,%Inh,ADCK4,40%
same,%Inh,AKT1,0%
same,%Inh,AKT2,6%
O=C(NCCCN1CCCC1=O)c1cnc(NCc2cc(Cl)ccc2Cl)nc1NC1CCNCC1,%Inh,AAK1,0%
same,%Inh,ABL1-nonphosphorylated,0%
same,%Inh,ABL1-phosphorylated,0%
same,%Inh,ABL2,0%
same,%Inh,ACVR1B,0%
same,%Inh,ACVR1,0%
same,%Inh,ACVR2A,0%
same,%Inh,ACVR2B,0%
same,%Inh,ACVRL1,0%
same,%Inh,ADCK3,9%
same,%Inh,ADCK4,0%
same,%Inh,AKT1,0%
same,%Inh,AKT2,0%
COc1ccc(-c2nc3n(c2-c2ccncc2)CCC3)cc1 [SKF-104493],Kd,YSK4,> 10000 nM
same,Kd,p38-alpha,220 nM and 130 nM
same,%Inh,AAK1,0%
same,%Inh,ABL1-nonphosphorylated; 1 µM,51% and 2%
same,%Inh,ABL1-phosphorylated; 1 µM,20% and 0%
same,%Inh,ABL2; 1 µM,5% and 0%
same,%Inh,ACVR1B,19%
same,%Inh,ACVR1,0%
same,%Inh,ACVR2A,0%
same,%Inh,ACVR2B,0%
same,%Inh,ACVRL1,0%
same,%Inh,ADCK3; 1 µM,0% and 6%
same,%Inh,ADCK4; 1 µM,12% and 6%
same,%Inh,AKT1,0%
same,%Inh,AKT2; 1 µM,0% and 3%
CCCc1ccc(S(=O)(=O)NC2CCN(c3ccnc(Nc4ccc(OC)cc4)n3)C2)cc1 (stereo not shown) [GSK1379737],%Inh,AAK1,0%
same,%Inh,ABL1-nonphosphorylated,0%
same,%Inh,ABL1-phosphorylated,0%
same,%Inh,ABL2,14%
same,%Inh,ACVR1B,0%
same,%Inh,ACVR1,0%
same,%Inh,ACVR2A,0%
same,%Inh,ACVR2B,0%
same,%Inh,ACVRL1,0%
same,%Inh,ADCK3,0%
same,%Inh,ADCK4,66%
same,%Inh,AKT1,0%
same,%Inh,AKT2,0%
CS(=O)(=O)CCNCc1ccc(-c2ccc3ncnc(Nc4ccc(OCc5ccccc5)c(Cl)c4)c3c2)o1.Cl [GW574783],%Inh,AAK1,13%
same,%Inh,ABL1-nonphosphorylated,0%
same,%Inh,ABL1-phosphorylated,0%
same,%Inh,ABL2,0%
same,%Inh,ACVR1B,0%
same,%Inh,ACVR1,2%
same,%Inh,ACVR2A,4%
same,%Inh,ACVR2B,22%
same,%Inh,ACVRL1,0%
same,%Inh,ADCK3,23%
same,%Inh,ADCK4,20%
same,%Inh,AKT1,46%
same,%Inh,AKT2,21%
